Measured values reported in the supplement of paper PMC7380943.

Columns and labels:
[1] = test system: CLZ3 (HCA2 human fibroblast dual HR-NHEJ reporter); experiment: NHEJ repair efficiency (GFP+ cells) relative to control (log10 fold); higher = more non-homologous end joining; details: 5 µM; doxycycline 0.5 ug/mL
[2] = test system: CLZ3 (HCA2 human fibroblast dual HR-NHEJ reporter); experiment: HR repair efficiency (tdTomato+ cells) relative to control (log10 fold); higher = more homologous recombination; details: 5 µM; doxycycline 0.5 ug/mL
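Wherever HR repair efficiency (tdTomato+ cells) relative to control is given: compound given one day before doxycycline, which switches on I-SceI endonuclease expression to create double-strand breaks within the integrated reporter.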
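Wherever NHEJ repair efficiency (GFP+ cells) relative to control is given: compound given one day ahead of doxycycline, which switches on I-SceI endonuclease to cut the chromosomally integrated reporter and create DSBs.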

Structure (SMILES)	NHEJ repair efficiency (log10) [1]	HR repair efficiency (log10) [2]
COc1cc2c(c(O)c1OC)-c1c(cc(OC)c(OC)c1OC)C[C@@H](C)[C@@H](C)C2 [Schisanhenol]	-0.161	-0.0391
O=C(O[C@@H]1Cc2c(O)cc(O)cc2O[C@H]1c1cc(O)c(O)c(O)c1)c1cc(O)c(O)c(O)c1 [(-)Gallocatechin gallate]	-0.12	0.0198
Oc1cc(O)c2c(c1)OC(c1ccc(O)c(O)c1)C(OC1(c3ccc(O)c(O)c3)Oc3cc(O)cc(O)c3C(O)C1O)C2 (centres undefined) [Procyanidins]	0.0386	0.123
CC[C@H](CC[C@@H](C)[C@H]1CC[C@H]2[C@@H]3CC=C4C[C@@H](O)CC[C@]4(C)[C@H]3CC[C@]12C)C(C)C [β-Sitosterol]	0.038	0.098
C[C@@H]1O[C@@H](OC[C@H]2O[C@@H](Oc3cc(O)c4c(c3)O[C@H](c3ccc(O)cc3)CC4=O)[C@H](O)[C@@H](O)[C@@H]2O)[C@H](O)[C@H](O)[C@H]1O [Narirutin]	0.00886	-0.053
CC(=O)O[C@H]1CC(=O)OC(C)(C)[C@@H]2CC(=O)[C@]3(C)[C@H](CC[C@@]4(C)[C@@H](c5ccoc5)OC(=O)[C@H]5O[C@]543)[C@@]12C [Nomilin]	-0.276	-0.226
C[C@H](N)C(=O)O [Alanine]	0.113	-0.14
OCc1ccc(O[C@@H]2O[C@H](CO)[C@@H](O)[C@H](O)[C@H]2O)cc1 [Gastrodin]	0.113	0.307
COc1ccc([C@@H]2CC(=O)c3c(O)cc(O[C@@H]4O[C@H](CO[C@@H]5O[C@@H](C)[C@H](O)[C@@H](O)[C@H]5O)[C@@H](O)[C@H](O)[C@H]4O)cc3O2)cc1O [Hesperidin]	0.196	0.258
COc1cc(/C=C/C(=O)O)ccc1O [Sodium Ferulate]	-0.0171	0.0132
CC1(C)CC[C@]2(C(=O)O)CCC3=C([C@@H](CCl)C[C@@H]4[C@@]5(C)C[C@H](O)[C@H](O)[C@@](C)(C(=O)O)[C@@H]5CC[C@@]34C)[C@@H]2C1 [Senegenin]	-0.0514	-0.031
CC1(C)CC[C@]2(C(=O)O)CC[C@]3(C)C(=CC[C@@H]4[C@@]5(C)CC[C@H](O[C@@H]6O[C@H](C(=O)O)[C@@H](O)[C@H](O[C@@H]7OC[C@@H](O)[C@H](O)[C@H]7O)[C@H]6O)C(C)(C)[C@@H]5CC[C@]43C)[C@@H]2C1 [Momordin Ic]	0.0282	-0.203
O=C1Nc2ccccc2/C1=C1/Nc2ccccc2C1=O [Indirubin]	-0.0691	-0.00679
O=C(/C=C/c1ccc(O)c2c1[C@H](C(=O)O)[C@@H](c1ccc(O)c(O)c1)O2)O[C@H](Cc1ccc(O)c(O)c1)C(=O)O [Lithospermic acid]	0.072	0.0325
COC(=O)C1=CO[C@@H](O[C@@H]2O[C@H](CO)[C@@H](O)[C@H](O)[C@H]2O)[C@H]2[C@@H]1[C@H](O)C[C@]2(C)O [Shanzhiside methylester]	0.193	0.314
OC[C@H]1O[C@@H](Oc2cc3c(O)cc(O)cc3[o+]c2-c2ccc(O)c(O)c2)[C@H](O)[C@@H](O)[C@@H]1O [Cyanidin3-o-glucoside]	-0.035	0.142
O=C1/C(=C2\Nc3ccccc3C2=O)Nc2ccccc21 [Indigotin]	0.00962	-0.105
C[C@@H]1O[C@@H](O[C@H]2[C@H](Oc3cc(O)c(C(=O)CCc4ccc(O)cc4)c(O)c3)O[C@H](CO)[C@@H](O)[C@@H]2O)[C@H](O)[C@H](O)[C@H]1O	-0.0363	-0.0118
C=CCc1ccc(OC)c(OC)c1 [Methyleugenol]	0.14	0.161

Structure (SMILES)	NHEJ repair efficiency (log10) [1]	HR repair efficiency (log10) [2]
C[C@@H]1O[C@@H](Oc2c(-c3cc(O)c(O)c(O)c3)oc3cc(O)cc(O)c3c2=O)[C@H](O)[C@H](O)[C@H]1O [Myricetrin]	0.0716	-0.0586
Oc1cc(O)c2c(c1)O[C@H](c1ccc(O)c(O)c1)[C@H](O)[C@H]2c1c(O)cc(O)c2c1O[C@H](c1ccc(O)c(O)c1)[C@H](O)C2 [Procyanidin B2]	0.092	-0.122
O=C(/C=C/c1ccc(O)c(O)c1)O[C@H](Cc1ccc(O)c(O)c1)C(=O)O [Rosmarinicacid]	-0.275	-0.328
C=C[C@H]1[C@H](O[C@@H]2O[C@H](CO)[C@@H](O)[C@H](O)[C@H]2O)OC=C2C(=O)OCC[C@]21O [Swertiamarin]	-0.0365	-0.0353
COC(=O)C1=CO[C@@H](O[C@@H]2O[C@H](CO)[C@@H](O)[C@H](O)[C@H]2O)[C@@H]2[C@H](C)O[C@@H](O)C[C@H]12 [Morroniside]	0.0778	0.186
O=c1cc(-c2ccc(O)cc2)oc2cc(O)c([C@@H]3O[C@H](CO)[C@@H](O)[C@H](O)[C@H]3O)c(O)c12 [Isovitexin]	0.0409	0.0479
CC(C)=CCC[C@](C)(O[C@@H]1O[C@H](CO)[C@@H](O)[C@H](O)[C@H]1O)[C@H]1CC[C@]2(C)[C@@H]1[C@H](O)C[C@@H]1[C@@]3(C)CC[C@H](O[C@@H]4O[C@H](CO)[C@@H](O)[C@H](O)[C@H]4O[C@@H]4O[C@H](CO)[C@@H](O)[C@H](O)[C@H]4O)C(C)(C)[C@@H]3CC[C@]12C [Ginsenoside Rd]	0.0871	0.0615
CC1=C2C(=O)O[C@@H](c3ccoc3)[C@]2(C)CCC1 [Fraxinellone]	0.105	0.113
CC1(C)[C@@H](O[C@H]2O[C@H](C(=O)O)[C@@H](O)[C@H](O)[C@H]2O[C@@H]2O[C@H](C(=O)O)[C@@H](O)[C@H](O)[C@H]2O)CC[C@]2(C)[C@H]3C(=O)C=C4[C@@H]5C[C@@](C)(C(=O)O)CC[C@]5(C)CC[C@@]4(C)[C@]3(C)CC[C@@H]12 [Monoammonium glycyrrhizinate]	-0.145	-0.0779
C/C=C(\C)C(=O)OC1c2c(ccc3ccc(=O)oc23)OC(C)(C)C1OC(=O)/C(C)=C/C (centres undefined) [Praeruptorin B]	-0.0992	0.0577
COc1cc(O)c2c(=O)c(-c3ccc(O)cc3)coc2c1 [Prunusetin]	-0.0809	-0.16
CC1OC(OC2C(C)OC(OC(=O)C34CCC(C)(C)CC3C3=CCC5C6(C)CCC(OC7OC(C(=O)O)C(OC8OC(CO)C(OC9OC(CO)C(O)C(O)C9O)C(O)C8O)C(OC8OCC(O)C(O)C8O)C7O)C(C)(C=O)C6CCC5(C)C3(C)CC4)C(OC3OCC(O)C(O)C3OC3OCC(O)C(O)C3O)C2O)C(O)C(OC2OCC(O)C(O)C2O)C1O (centres undefined) [Gypenoside]	0.0642	0.115
O=c1cc(-c2ccc(O)c(O)c2)oc2cc(O)c([C@@H]3O[C@H](CO)[C@@H](O)[C@H](O)[C@H]3O)c(O)c12 [Isoorientin]	-0.0953	0.00986
CC(C)=CCC12Oc3cc(O)ccc3C1(O)Oc1cc(O)c([C@H]3C=C(C)C[C@@H](c4ccc(O)cc4O)[C@@H]3C(=O)c3ccc(O)cc3O)c(O)c1C2=O (some centres undefined) [Sanggenon D]	-0.0219	-0.176
CC12CCC(CC1)C(C)(C)O2 [Eucalyptol]	0.0692	0.0216
C=C(C)C(=O)Cc1c(OC)ccc2ccc(=O)oc12 [Murrayone]	0.0921	-0.312
Nc1ncnc2c1ncn2[C@@H]1O[C@H](CO)[C@@H](O)[C@H]1O [Adenosine]	-0.0785	-0.0239
C=C1C[C@@]2(O)O[C@@]3(C[C@H]2C(C)C)[C@@H](C)CC[C@@H]13 [Curcumol]	-0.0784	0.163
